# Results: paper PMC7862700, “An all-to-all approach to the identification of sequence-specific readers for epigenetic DNA modifications on cytosine”
# Key:
# Test in all cases: DAPPL (digital affinity profiling via proximity ligation, sequencing); 10 mM Tris-HCl pH 7.5, 50 mM NaCl, 1 mM DTT, 4% glycerol, room temperature, 30 min; GST-TFs on glutathione beads, 16-mer random dsDNA library, 0.1% formaldehyde crosslink after washing; high values mean tight binding
# [1] = molecular target: T1, FEV (Homo sapiens, UniProt Q99581 1-238); settings: protein: recombinant; tags: N-terminal GST; dsDNA, one strand shown
# T1 sequence: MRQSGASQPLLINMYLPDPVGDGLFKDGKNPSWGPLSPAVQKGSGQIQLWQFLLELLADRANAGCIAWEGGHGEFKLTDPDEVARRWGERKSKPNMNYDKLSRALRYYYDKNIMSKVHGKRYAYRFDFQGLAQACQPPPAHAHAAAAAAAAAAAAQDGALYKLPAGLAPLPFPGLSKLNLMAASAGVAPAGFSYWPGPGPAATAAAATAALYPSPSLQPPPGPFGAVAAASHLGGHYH
# Summary of the method: (§1)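 Human transcription factors were made in yeast as GST fusions, captured on glutathione beads and barcoded with DNA. With a tag-only sample included, the pool was incubated with 200 nmole of a random double-stranded 16-mer DNA library in Tris/NaCl/DTT/glycerol buffer at room temperature for 30 min, then crosslinked with 0.1% formaldehyde after washing, ligated by proximity, amplified and sequenced. For binding signal, each hexamer's read frequency for a factor is divided by its frequency for the tag-only sample.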
# [2] = molecular target: ETV5 (Homo sapiens, UniProt P41161 1-510); settings: protein: recombinant; tags: N-terminal GST; dsDNA, one strand shown
# Sequence of ETV5 (P41161 whole entry): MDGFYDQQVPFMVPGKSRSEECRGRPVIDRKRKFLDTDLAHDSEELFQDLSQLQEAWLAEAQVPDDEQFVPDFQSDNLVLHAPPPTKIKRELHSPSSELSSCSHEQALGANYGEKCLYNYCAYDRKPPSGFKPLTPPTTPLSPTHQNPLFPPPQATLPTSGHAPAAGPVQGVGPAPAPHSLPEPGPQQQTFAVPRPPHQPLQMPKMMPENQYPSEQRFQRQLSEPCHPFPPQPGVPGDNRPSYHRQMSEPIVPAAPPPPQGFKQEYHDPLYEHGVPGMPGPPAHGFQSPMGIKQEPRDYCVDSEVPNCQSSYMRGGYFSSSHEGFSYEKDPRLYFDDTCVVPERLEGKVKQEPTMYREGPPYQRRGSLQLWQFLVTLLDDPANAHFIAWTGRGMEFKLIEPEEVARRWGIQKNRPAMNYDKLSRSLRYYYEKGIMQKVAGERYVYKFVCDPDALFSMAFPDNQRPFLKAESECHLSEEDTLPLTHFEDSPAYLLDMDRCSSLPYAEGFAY
# Summary of the method: as §1
# [3] = molecular target: HSF1 (Homo sapiens, UniProt Q00613 1-529); settings: protein: recombinant; tags: N-terminal GST; chain copies: 3; dsDNA, one strand shown
# Sequence of HSF1 (Q00613 whole entry): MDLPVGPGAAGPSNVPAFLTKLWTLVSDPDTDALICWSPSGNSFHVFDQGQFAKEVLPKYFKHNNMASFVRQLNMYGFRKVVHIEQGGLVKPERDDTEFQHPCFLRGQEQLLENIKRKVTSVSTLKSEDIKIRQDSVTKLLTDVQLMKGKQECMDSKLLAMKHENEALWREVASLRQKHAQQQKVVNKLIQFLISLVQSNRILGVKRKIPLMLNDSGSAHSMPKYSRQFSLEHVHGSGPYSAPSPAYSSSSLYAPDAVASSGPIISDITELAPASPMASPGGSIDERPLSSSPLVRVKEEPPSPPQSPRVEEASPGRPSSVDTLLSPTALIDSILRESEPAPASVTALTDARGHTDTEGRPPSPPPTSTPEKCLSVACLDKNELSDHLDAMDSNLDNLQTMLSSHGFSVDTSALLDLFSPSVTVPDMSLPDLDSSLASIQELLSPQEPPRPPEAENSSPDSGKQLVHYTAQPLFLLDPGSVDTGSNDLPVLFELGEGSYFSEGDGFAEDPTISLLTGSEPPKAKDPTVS
# Summary of the method: as §1
# [4] = molecular target: T2, SPIC (Homo sapiens, UniProt Q8N5J4 1-248); settings: protein: recombinant; tags: N-terminal GST; dsDNA, one strand shown
# T2 sequence: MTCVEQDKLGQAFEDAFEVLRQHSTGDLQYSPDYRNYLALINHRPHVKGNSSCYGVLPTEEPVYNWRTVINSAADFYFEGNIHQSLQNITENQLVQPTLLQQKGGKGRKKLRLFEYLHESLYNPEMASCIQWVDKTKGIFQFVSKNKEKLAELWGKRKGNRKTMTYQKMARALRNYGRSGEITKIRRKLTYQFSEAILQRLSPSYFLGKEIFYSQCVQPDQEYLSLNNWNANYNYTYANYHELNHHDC
# Summary of the method: as §1
# [5] = molecular target: ELF4 (Homo sapiens, UniProt Q99607 1-663); settings: protein: recombinant; tags: N-terminal GST; dsDNA, one strand shown
# Sequence of ELF4 (Q99607 whole entry): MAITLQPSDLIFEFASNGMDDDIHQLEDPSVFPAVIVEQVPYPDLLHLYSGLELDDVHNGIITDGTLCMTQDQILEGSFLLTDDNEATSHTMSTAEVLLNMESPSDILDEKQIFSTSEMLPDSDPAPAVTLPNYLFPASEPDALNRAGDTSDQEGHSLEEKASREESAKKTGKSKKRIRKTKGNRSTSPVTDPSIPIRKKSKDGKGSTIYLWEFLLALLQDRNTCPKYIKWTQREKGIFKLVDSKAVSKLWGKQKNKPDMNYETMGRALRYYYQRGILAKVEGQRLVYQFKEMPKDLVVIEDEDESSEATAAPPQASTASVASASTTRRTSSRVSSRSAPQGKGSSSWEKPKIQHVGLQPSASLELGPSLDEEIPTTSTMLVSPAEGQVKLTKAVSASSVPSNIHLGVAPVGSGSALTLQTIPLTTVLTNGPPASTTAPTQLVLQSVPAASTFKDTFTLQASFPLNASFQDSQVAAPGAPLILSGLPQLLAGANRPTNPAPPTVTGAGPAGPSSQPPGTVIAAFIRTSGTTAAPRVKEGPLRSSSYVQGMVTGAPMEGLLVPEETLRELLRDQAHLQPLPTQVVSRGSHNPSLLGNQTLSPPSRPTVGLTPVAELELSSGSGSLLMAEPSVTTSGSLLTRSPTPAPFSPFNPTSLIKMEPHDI
# Summary of the method: as §1
# [6] = molecular target: T3, ELK4 (Homo sapiens, UniProt P28324-2 1-405); settings: protein: recombinant; tags: N-terminal GST; dsDNA, one strand shown
# T3 sequence: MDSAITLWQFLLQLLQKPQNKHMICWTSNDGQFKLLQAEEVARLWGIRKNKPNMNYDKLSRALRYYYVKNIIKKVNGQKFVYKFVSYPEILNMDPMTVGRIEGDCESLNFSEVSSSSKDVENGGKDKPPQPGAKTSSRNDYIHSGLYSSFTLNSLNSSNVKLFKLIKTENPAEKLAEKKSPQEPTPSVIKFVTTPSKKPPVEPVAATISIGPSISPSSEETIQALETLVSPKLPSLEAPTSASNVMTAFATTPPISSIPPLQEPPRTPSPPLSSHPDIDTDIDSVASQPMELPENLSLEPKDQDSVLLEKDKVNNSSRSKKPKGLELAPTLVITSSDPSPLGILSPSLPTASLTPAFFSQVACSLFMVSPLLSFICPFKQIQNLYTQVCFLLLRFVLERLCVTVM
# Summary of the method: as §1
# [7] = molecular target: T4, ETV2 (Homo sapiens, UniProt O00321 1-342); settings: protein: recombinant; tags: N-terminal GST; dsDNA, one strand shown
# T4 sequence: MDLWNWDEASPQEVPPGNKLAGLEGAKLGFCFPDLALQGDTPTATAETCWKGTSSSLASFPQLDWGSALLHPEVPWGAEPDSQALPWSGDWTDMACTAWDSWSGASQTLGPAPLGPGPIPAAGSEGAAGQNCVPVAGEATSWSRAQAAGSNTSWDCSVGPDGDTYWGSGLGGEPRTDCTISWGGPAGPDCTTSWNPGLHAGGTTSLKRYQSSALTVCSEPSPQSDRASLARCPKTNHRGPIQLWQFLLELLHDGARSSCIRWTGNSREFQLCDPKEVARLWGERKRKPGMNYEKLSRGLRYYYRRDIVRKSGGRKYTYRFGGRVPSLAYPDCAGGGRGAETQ
# Summary of the method: as §1
# [8] = molecular target: T5, ELF3 (Homo sapiens, UniProt P78545 1-371); settings: protein: recombinant; tags: N-terminal GST; dsDNA, one strand shown
# T5 sequence: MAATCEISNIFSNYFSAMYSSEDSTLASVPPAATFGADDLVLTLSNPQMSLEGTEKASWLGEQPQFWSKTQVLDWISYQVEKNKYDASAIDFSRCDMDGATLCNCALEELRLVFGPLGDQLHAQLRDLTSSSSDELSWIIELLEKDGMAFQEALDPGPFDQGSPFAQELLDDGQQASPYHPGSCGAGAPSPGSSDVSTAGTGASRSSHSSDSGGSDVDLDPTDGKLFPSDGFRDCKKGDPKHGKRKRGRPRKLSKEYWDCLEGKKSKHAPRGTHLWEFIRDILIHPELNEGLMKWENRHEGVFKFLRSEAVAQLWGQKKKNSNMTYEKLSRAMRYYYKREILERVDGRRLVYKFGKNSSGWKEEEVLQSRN
# Summary of the method: as §1
# [9] = molecular target: CRX (Homo sapiens, UniProt O43186 1-299); settings: protein: recombinant; tags: N-terminal GST; dsDNA, one strand shown
# Sequence of CRX (O43186 whole entry): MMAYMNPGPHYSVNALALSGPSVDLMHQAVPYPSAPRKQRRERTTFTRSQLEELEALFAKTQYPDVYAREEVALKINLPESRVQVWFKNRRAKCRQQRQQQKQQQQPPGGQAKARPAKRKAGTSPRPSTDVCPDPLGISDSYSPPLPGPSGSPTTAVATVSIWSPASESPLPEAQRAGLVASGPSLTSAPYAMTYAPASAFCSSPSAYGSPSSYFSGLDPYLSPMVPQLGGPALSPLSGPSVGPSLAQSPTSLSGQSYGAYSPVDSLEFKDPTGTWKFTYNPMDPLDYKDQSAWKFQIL
# Summary of the method: as §1
# [10] = molecular target: ETV1 (Homo sapiens, UniProt P50549 1-477); settings: protein: recombinant; tags: N-terminal GST; dsDNA, one strand shown
# Sequence of ETV1 (P50549 whole entry): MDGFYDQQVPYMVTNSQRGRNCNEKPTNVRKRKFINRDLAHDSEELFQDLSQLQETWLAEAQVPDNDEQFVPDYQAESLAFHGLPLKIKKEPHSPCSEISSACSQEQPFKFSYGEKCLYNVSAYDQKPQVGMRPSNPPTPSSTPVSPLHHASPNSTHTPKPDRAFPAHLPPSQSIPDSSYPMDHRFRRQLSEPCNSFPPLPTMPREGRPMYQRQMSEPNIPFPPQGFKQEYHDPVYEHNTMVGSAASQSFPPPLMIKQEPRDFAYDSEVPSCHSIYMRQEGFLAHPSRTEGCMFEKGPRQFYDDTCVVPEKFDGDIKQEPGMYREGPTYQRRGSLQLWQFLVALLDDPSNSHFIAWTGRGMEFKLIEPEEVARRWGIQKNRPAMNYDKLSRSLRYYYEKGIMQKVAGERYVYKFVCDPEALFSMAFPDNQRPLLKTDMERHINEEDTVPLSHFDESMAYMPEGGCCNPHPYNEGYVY
# Summary of the method: as §1
# [11] = molecular target: T6, ERF (Homo sapiens, UniProt P50548 1-548); settings: protein: recombinant; tags: N-terminal GST; dsDNA, one strand shown
# T6 sequence: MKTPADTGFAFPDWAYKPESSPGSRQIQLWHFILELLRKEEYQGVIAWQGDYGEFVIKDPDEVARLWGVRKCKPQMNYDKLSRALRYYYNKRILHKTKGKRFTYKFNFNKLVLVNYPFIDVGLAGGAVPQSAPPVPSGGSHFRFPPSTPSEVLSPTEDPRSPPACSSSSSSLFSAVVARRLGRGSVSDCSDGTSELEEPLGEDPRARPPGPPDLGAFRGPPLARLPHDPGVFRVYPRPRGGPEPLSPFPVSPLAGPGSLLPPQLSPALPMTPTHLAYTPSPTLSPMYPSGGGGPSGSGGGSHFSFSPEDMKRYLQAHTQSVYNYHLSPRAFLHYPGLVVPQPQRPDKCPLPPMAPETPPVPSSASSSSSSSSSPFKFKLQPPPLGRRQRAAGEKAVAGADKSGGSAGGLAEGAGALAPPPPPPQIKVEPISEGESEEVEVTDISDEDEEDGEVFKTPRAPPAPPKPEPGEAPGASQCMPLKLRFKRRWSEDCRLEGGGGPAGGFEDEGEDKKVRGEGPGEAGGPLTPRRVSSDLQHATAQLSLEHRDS
# Summary of the method: as §1
# [12] = molecular target: T7, ETV3L (Homo sapiens, UniProt Q6ZN32 1-361); settings: protein: recombinant; tags: N-terminal GST; dsDNA, one strand shown
# T7 sequence: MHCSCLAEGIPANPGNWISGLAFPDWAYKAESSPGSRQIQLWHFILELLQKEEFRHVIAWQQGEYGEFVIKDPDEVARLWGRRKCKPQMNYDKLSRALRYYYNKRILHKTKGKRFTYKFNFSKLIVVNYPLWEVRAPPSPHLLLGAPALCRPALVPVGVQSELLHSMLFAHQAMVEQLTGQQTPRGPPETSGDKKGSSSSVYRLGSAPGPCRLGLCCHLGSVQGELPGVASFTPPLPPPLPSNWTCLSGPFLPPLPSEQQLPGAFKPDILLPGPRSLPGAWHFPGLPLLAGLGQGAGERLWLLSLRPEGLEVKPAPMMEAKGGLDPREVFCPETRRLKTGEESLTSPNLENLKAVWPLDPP
# Summary of the method: as §1
# [13] = molecular target: T8, ETS2 (Homo sapiens, UniProt P15036 1-469); settings: protein: recombinant; tags: N-terminal GST; dsDNA, one strand shown
# T8 sequence: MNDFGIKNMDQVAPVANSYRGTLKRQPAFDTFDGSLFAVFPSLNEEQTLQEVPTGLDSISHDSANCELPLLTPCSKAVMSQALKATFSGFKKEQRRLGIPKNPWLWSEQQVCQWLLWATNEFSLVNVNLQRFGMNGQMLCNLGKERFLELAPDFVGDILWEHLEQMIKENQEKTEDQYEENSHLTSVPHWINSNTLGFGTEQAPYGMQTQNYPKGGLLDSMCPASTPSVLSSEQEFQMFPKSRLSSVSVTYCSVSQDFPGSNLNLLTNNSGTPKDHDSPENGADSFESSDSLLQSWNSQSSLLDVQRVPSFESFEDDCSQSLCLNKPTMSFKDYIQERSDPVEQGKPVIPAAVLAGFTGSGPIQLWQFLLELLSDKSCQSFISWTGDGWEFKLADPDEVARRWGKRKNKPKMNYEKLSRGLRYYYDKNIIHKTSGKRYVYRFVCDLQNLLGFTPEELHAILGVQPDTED
# Summary of the method: as §1
# [14] = molecular target: T9, SPDEF (Homo sapiens, UniProt O95238 1-335); settings: protein: recombinant; tags: N-terminal GST; dsDNA, one strand shown
# T9 sequence: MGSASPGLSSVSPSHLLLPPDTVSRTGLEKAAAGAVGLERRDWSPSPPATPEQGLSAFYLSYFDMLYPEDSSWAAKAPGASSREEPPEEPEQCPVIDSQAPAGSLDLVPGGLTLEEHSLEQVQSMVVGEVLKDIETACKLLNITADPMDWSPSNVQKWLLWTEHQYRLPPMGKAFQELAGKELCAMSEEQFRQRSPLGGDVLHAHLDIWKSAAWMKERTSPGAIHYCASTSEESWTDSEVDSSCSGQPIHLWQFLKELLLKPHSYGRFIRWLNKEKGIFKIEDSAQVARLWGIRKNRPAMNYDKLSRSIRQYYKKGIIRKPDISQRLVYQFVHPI
# Summary of the method: as §1
# [15] = molecular target: T10, ETV7 (Homo sapiens, UniProt Q9Y603 1-341); settings: protein: recombinant; tags: N-terminal GST; dsDNA, one strand shown
# T10 sequence: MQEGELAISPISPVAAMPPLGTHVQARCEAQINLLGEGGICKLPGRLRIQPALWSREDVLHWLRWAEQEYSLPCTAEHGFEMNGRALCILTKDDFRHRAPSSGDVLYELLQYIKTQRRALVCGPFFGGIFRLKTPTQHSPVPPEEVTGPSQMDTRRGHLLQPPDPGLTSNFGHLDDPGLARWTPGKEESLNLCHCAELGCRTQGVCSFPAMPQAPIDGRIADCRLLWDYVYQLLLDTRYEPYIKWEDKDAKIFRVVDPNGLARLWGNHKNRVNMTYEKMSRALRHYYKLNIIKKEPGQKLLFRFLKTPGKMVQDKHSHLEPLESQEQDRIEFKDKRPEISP
# Summary of the method: as §1
# [16] = molecular target: T11, ELF5 (Homo sapiens, UniProt Q9UKW6-2 1-255); settings: protein: recombinant; tags: N-terminal GST; dsDNA, one strand shown
# T11 sequence: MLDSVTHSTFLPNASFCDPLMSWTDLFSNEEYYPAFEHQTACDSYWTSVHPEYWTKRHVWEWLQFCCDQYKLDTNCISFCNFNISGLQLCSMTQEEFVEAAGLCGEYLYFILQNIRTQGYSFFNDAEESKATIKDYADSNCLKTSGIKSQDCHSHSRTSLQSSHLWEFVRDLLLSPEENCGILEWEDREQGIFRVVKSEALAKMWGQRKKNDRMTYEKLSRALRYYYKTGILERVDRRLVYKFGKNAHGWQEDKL
# Summary of the method: as §1
# [17] = molecular target: T12, ETV3 (Homo sapiens, UniProt P41162-2 1-143); settings: protein: recombinant; tags: N-terminal GST; dsDNA, one strand shown
# T12 sequence: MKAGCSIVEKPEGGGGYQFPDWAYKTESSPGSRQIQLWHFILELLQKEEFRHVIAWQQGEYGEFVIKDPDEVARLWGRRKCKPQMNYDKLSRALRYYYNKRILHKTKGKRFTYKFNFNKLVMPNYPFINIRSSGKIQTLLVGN
# Summary of the method: as §1
# [18] = molecular target: ETV6 (Homo sapiens, UniProt P41212 1-452); settings: protein: recombinant; tags: N-terminal GST; dsDNA, one strand shown
# Sequence of ETV6 (P41212 whole entry): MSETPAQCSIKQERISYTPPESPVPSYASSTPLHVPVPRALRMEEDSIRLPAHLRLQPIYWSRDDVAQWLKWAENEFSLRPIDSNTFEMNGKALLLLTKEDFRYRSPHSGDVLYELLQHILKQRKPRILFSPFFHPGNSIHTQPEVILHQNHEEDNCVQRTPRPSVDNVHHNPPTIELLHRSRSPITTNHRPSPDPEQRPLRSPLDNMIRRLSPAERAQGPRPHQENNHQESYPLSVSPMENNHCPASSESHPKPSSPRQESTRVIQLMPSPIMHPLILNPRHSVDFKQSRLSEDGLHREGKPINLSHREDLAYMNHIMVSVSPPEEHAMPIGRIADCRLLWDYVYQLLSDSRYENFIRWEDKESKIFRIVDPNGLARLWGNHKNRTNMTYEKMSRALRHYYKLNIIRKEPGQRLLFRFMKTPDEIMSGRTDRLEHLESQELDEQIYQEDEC
# Summary of the method: as §1
sequence,measurement,setting,value
TTTTTG,binding signal,[1],"1.33 fold enrichment (6-mer frequency, TF over GST control)"
same,binding signal,[2],"1.42 fold enrichment (6-mer frequency, TF over GST control)"
same,binding signal,[3],"1.24 fold enrichment (6-mer frequency, TF over GST control)"
same,binding signal,[4],"1.39 fold enrichment (6-mer frequency, TF over GST control)"
same,binding signal,[5],"1.45 fold enrichment (6-mer frequency, TF over GST control)"
same,binding signal,[6],"1.5 fold enrichment (6-mer frequency, TF over GST control)"
same,binding signal,[7],"1.51 fold enrichment (6-mer frequency, TF over GST control)"
same,binding signal,[8],"1.44 fold enrichment (6-mer frequency, TF over GST control)"
same,binding signal,[9],"1.31 fold enrichment (6-mer frequency, TF over GST control)"
same,binding signal,[10],"1.48 fold enrichment (6-mer frequency, TF over GST control)"
same,binding signal,[11],"1.35 fold enrichment (6-mer frequency, TF over GST control)"
same,binding signal,[12],"1.38 fold enrichment (6-mer frequency, TF over GST control)"
same,binding signal,[13],"1.27 fold enrichment (6-mer frequency, TF over GST control)"
same,binding signal,[14],"1.28 fold enrichment (6-mer frequency, TF over GST control)"
same,binding signal,[15],"1.25 fold enrichment (6-mer frequency, TF over GST control)"
same,binding signal,[16],"1.27 fold enrichment (6-mer frequency, TF over GST control)"
same,binding signal,[17],"1.29 fold enrichment (6-mer frequency, TF over GST control)"
same,binding signal,[18],"1.23 fold enrichment (6-mer frequency, TF over GST control)"
